What all share (assay): DAPPL (digital affinity profiling via proximity ligation, sequencing); 10 mM Tris-HCl pH 7.5, 50 mM NaCl, 1 mM DTT, 4% glycerol, room temperature, 30 min; GST-TFs on glutathione beads, 16-mer random dsDNA library, 0.1% formaldehyde crosslink after washing; high values mean tight binding
Common to all, as to conditions: protein: recombinant; tags: N-terminal GST; dsDNA, one strand shown

The target in one experiment is T1, FLI1 (Homo sapiens, UniProt Q01543 1-452).
T1 sequence: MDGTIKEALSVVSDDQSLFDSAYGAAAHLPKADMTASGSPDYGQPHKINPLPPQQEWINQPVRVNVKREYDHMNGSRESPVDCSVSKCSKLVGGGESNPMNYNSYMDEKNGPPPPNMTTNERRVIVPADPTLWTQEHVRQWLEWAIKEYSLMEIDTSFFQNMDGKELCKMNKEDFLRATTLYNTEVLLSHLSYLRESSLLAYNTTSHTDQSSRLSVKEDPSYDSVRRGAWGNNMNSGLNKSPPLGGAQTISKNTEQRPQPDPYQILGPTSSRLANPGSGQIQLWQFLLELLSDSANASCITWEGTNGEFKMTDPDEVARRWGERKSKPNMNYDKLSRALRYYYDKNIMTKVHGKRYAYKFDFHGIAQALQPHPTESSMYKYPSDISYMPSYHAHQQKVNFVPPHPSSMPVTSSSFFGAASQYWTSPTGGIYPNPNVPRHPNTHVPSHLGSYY
In outline: (§1)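 Sequencing on an Illumina NextSeq500 followed washing, crosslinking with 0.1% formaldehyde, proximity ligation (BsaI/T4 ligase, 1 h, 37 °C) and PCR amplification of pools that had been incubated for 30 min at room temperature with 200 nmole of a random double-stranded 16-mer DNA library in Tris/NaCl/DTT/glycerol buffer. Each pool held DNA-barcoded human transcription factors, expressed in yeast as GST fusions and captured on glutathione beads, plus a tag-only sample. Binding signal is a hexamer's read frequency for a factor divided by its frequency in the tag-only sample.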

The next experiment has as its target T2, ELK1 (Homo sapiens, UniProt P19419 1-428).
T2 sequence: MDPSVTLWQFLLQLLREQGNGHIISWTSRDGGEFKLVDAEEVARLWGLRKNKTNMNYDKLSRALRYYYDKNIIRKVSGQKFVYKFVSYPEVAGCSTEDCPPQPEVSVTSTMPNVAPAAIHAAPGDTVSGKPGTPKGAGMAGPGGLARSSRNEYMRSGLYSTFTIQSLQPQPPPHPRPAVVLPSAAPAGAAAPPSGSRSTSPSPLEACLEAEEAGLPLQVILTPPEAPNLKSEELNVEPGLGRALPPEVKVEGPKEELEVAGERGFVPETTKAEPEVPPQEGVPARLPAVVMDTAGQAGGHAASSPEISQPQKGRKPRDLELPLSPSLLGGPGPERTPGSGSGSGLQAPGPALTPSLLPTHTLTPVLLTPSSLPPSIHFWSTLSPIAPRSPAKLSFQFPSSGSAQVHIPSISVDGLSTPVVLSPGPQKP
In outline:
as §1

For a further experiment, the target named is T3, GABPA (Homo sapiens, UniProt Q06546 1-454).
T3 sequence: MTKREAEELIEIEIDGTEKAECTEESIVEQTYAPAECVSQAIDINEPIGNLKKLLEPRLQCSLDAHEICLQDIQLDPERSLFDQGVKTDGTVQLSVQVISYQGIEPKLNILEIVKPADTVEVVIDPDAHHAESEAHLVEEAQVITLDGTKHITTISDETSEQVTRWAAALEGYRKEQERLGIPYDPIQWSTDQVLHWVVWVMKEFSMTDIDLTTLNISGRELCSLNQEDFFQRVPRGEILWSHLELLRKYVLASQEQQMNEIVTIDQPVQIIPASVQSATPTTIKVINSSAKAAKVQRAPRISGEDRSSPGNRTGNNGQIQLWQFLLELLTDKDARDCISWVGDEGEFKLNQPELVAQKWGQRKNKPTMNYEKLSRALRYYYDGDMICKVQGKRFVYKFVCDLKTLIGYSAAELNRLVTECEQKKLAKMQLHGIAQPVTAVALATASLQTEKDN
In short, it runs like this: as §1

In a further experiment the target is ELF1 (Homo sapiens, UniProt P32519 1-619). In outline: as §1
Chain of ELF1 (P32519 whole entry): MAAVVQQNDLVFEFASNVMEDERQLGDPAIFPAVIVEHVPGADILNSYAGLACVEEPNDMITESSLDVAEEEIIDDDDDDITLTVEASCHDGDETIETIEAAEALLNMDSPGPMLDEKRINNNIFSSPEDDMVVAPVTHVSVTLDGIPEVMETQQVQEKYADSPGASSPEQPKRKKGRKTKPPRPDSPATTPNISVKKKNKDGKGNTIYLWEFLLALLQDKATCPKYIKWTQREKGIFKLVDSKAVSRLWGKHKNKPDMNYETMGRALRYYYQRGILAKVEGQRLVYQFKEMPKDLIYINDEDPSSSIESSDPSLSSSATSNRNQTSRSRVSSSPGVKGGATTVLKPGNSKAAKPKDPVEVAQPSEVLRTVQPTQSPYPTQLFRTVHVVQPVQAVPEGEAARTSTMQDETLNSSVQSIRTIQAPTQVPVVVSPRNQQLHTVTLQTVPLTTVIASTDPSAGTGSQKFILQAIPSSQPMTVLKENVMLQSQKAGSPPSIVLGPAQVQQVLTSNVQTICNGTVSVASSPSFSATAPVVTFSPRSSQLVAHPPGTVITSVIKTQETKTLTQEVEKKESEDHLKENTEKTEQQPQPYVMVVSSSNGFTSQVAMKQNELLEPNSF
A further experiment has as its target T4, EHF (Homo sapiens, UniProt Q9NZC4 1-300).
T4 sequence: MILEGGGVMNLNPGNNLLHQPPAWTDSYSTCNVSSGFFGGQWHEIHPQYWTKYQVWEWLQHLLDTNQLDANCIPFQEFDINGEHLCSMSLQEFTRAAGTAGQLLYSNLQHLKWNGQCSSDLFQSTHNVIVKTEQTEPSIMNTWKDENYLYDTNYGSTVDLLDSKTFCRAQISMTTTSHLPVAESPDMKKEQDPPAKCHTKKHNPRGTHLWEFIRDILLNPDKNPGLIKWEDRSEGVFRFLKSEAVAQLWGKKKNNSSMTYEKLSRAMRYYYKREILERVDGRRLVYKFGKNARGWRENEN
In short, it runs like this: as §1

A further experiment addresses T5, FEV (Homo sapiens, UniProt Q99581 1-238).
T5 sequence: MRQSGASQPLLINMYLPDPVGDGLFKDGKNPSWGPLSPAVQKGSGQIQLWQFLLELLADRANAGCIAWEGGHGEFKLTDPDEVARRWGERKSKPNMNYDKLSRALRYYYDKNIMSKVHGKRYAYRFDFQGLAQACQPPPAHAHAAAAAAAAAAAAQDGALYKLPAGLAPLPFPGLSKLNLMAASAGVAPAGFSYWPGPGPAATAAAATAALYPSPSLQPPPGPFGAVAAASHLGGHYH
In outline:
as §1

A further experiment addresses ETV5 (Homo sapiens, UniProt P41161 1-510). In outline:
as §1

For a further experiment, the target named is T6, SPIC (Homo sapiens, UniProt Q8N5J4 1-248).
T6 sequence: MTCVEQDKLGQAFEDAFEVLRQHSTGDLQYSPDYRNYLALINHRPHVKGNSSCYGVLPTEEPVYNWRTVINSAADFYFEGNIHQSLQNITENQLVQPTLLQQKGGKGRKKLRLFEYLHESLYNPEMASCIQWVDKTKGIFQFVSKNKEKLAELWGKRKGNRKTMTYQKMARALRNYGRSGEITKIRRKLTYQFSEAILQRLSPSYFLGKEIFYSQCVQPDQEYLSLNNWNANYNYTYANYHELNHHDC
In outline:
as §1

The target in the next experiment is ELF4 (Homo sapiens, UniProt Q99607 1-663). In outline: as §1
Chain of ELF4 (Q99607 whole entry): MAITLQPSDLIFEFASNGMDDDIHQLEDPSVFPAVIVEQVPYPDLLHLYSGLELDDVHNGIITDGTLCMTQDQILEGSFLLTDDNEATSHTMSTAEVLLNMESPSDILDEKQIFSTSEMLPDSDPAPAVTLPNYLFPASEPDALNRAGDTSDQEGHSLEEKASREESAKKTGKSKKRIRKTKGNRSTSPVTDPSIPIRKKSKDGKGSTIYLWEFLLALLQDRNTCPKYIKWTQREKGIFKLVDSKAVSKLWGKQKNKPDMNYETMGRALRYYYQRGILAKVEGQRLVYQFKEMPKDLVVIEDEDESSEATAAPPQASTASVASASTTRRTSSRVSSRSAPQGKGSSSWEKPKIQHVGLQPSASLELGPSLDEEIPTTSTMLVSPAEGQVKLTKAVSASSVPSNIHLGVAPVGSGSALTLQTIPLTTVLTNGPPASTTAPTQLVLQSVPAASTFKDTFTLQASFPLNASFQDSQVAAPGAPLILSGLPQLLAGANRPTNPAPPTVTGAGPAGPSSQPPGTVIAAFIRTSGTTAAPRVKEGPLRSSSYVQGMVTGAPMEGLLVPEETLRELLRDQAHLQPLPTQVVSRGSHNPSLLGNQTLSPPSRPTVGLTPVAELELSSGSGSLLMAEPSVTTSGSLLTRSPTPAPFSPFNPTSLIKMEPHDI
Another experiment deals with ETV1 (Homo sapiens, UniProt P50549 1-477). In short, it runs like this:
as §1

The target of the next experiment is T7, ERF (Homo sapiens, UniProt P50548 1-548).
T7 sequence: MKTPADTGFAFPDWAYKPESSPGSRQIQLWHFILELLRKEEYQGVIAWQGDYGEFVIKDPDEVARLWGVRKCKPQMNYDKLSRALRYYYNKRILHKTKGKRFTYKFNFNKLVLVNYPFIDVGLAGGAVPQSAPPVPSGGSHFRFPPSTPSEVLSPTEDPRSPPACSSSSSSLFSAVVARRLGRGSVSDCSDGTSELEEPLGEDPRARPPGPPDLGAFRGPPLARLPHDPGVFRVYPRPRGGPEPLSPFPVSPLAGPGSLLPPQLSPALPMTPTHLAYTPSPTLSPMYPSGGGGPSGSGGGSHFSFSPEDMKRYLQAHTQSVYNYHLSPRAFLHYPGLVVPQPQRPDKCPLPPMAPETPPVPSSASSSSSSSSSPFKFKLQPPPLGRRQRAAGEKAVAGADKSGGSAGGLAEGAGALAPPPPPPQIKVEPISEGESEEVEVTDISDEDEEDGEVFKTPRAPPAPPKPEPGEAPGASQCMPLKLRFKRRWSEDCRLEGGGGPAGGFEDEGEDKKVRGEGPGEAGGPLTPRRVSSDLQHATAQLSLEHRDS
In outline: as §1

For another experiment, the target named is T8, ETV3L (Homo sapiens, UniProt Q6ZN32 1-361).
T8 sequence: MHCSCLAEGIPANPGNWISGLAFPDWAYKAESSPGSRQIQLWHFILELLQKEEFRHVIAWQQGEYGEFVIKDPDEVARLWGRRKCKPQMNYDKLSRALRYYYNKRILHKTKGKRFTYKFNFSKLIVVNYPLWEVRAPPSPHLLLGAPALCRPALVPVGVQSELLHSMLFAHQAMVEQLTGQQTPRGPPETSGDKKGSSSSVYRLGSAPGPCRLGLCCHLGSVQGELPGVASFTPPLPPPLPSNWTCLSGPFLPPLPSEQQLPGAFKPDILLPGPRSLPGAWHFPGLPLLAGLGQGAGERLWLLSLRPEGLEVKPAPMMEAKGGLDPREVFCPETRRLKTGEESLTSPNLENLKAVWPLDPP
In outline: as §1

Another experiment addresses T9, ETS2 (Homo sapiens, UniProt P15036 1-469).
T9 sequence: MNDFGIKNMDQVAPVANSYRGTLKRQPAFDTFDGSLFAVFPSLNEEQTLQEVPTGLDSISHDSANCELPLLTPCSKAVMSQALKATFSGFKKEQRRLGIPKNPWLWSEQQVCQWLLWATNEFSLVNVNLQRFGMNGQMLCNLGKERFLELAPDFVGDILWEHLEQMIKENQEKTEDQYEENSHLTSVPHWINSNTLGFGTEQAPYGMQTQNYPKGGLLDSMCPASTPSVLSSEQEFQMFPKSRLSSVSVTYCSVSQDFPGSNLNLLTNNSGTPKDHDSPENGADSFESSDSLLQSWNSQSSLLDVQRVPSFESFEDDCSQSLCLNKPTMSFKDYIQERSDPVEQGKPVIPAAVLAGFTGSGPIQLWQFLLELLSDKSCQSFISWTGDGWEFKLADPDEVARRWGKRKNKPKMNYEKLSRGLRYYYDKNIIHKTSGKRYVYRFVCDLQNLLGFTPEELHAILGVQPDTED
In outline: as §1

The target in a further experiment is T10, ELF5 (Homo sapiens, UniProt Q9UKW6-2 1-255).
T10 sequence: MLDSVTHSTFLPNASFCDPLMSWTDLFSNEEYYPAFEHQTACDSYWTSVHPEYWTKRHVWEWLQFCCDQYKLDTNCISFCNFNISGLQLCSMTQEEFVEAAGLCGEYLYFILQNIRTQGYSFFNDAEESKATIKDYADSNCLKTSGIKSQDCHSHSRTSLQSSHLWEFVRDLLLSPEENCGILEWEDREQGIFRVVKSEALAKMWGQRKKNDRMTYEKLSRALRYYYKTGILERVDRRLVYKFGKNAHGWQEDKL
In outline: as §1

Another experiment concerns the target T11, ETV3 (Homo sapiens, UniProt P41162-2 1-143).
T11 sequence: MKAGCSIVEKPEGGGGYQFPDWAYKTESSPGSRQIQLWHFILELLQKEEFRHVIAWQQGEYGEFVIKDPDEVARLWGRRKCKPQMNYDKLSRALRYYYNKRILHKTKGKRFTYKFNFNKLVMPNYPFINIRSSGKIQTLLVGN
In outline: as §1

The target in another experiment is ETV6 (Homo sapiens, UniProt P41212 1-452). In outline: as §1
Chain of ETV6 (P41212 whole entry): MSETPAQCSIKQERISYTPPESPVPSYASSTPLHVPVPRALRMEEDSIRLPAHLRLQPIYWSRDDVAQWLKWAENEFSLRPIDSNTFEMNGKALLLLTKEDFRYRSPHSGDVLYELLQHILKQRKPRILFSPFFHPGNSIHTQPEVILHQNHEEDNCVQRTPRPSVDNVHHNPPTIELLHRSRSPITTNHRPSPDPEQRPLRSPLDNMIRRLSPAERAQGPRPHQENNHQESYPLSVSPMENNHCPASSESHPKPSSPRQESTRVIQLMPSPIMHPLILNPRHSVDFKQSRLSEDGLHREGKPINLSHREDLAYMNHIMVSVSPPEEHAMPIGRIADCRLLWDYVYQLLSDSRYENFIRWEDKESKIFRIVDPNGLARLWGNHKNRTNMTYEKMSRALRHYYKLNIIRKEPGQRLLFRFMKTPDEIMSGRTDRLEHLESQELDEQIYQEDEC

Chain of ETV1 (P50549 whole entry): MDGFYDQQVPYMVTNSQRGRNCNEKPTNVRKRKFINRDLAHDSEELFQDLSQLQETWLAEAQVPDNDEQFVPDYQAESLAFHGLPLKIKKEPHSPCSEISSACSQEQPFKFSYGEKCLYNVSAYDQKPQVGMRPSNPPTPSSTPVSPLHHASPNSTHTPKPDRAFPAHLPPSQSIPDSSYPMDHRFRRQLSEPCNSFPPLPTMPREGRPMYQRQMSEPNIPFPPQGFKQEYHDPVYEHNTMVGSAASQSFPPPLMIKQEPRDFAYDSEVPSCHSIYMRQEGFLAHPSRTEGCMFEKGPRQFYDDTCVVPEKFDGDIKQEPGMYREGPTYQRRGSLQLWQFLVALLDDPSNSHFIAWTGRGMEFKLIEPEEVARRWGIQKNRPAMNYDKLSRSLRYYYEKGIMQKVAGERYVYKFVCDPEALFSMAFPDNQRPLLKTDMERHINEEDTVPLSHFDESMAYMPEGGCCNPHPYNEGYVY
Chain of ETV5 (P41161 whole entry): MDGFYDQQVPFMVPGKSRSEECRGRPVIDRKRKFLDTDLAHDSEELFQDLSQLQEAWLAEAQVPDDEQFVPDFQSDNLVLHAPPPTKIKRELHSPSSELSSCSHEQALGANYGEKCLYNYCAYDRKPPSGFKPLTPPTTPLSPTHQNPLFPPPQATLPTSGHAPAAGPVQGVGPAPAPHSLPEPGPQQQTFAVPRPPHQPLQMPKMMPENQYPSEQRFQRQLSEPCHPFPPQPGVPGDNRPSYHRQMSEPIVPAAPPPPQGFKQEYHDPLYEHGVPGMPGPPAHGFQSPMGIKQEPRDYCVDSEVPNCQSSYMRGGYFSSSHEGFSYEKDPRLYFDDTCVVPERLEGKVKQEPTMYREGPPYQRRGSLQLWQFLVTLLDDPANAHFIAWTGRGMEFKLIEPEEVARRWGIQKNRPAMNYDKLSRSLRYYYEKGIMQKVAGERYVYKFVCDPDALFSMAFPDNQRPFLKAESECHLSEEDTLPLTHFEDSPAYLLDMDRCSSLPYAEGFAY

Take AAGGCA: the binding signal is 1.02 fold enrichment (6-mer frequency, TF over GST control) in the experiment with FLI1; 1.05 fold enrichment (6-mer frequency, TF over GST control) with ELK1; 1.03 fold enrichment (6-mer frequency, TF over GST control) with GABPA; 1 fold enrichment (6-mer frequency, TF over GST control) with ELF1; 1.09 fold enrichment (6-mer frequency, TF over GST control) with EHF; 1.07 fold enrichment (6-mer frequency, TF over GST control) with FEV. Besides, the binding signal with ETV5 is 1 fold enrichment (6-mer frequency, TF over GST control); with SPIC, 1.01 fold enrichment (6-mer frequency, TF over GST control); in the experiment with ELF4 it was 1.03 fold enrichment (6-mer frequency, TF over GST control); with ETV1 it was 1.1 fold enrichment (6-mer frequency, TF over GST control); with ERF it was 1.04 fold enrichment (6-mer frequency, TF over GST control); in the experiment with ETV3L, 1.04 fold enrichment (6-mer frequency, TF over GST control). Further, the binding signal with ETS2 was 1.08 fold enrichment (6-mer frequency, TF over GST control); with ELF5, 1.05 fold enrichment (6-mer frequency, TF over GST control); with ETV3 it was 1.07 fold enrichment (6-mer frequency, TF over GST control); with ETV6, 1.03 fold enrichment (6-mer frequency, TF over GST control).

The record behind these values is PMC7862700, “An all-to-all approach to the identification of sequence-specific readers for epigenetic DNA modifications on cytosine”.
